ROCK2 inh: ROCK2 (human) kinase inhibition | purified ROCK2, Kinase-Glo ATP depletion luminescence | hit rate 0.35% among 60,000 | O75116 | inhibition, % at 6 µM;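 active means inhibition above the screen-wide mean inhibition plus 3 SD, cut at about 18% in these data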;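 further: plate controls were DMSO wells for no effect and Y-27632 control wells after no-enzyme background subtraction for full effect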
SKBR3 24h inh: SK-BR-3 proliferation inhibitors; SK-BR-3 viability, CellTiter-Glo ATP luminescence, 24 h; hits give low values; viability, % at 10 µM; hit rate 0.47% among 41,000;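 active means viability at or below the median of all test compounds minus 3 SD, in both replicates if run twice, cut at about 45% in these data; inconclusive means duplicate replicates that disagree with each other; inactive means viability above that cutoff in every replicate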;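 further: 100% = median untreated cell wells and 0% = median positive control drug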
PKA kinase inh: PKA (human) kinase inhibition. P17612. PKA Kemptide phosphorylation, Kinase-Glo ATP luminescence. inhibition, % at 6 µM. hit rate 0.1% among 65,000. AID 524;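 active means inhibition above the screen-wide mean inhibition plus 3 SD, cut at about 21% in these data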
JNK3 inh: JNK3 (human) kinase inhibition. purified JNK3 kinase activity, HTS. inhibition, % at 8 µM. hit rate 0.61% among 60,000; in the data active means inhibition above about 17%;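 further: 0% = DMSO and 100% = reference inhibitor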
Target sequence (P53779 whole entry, looked up): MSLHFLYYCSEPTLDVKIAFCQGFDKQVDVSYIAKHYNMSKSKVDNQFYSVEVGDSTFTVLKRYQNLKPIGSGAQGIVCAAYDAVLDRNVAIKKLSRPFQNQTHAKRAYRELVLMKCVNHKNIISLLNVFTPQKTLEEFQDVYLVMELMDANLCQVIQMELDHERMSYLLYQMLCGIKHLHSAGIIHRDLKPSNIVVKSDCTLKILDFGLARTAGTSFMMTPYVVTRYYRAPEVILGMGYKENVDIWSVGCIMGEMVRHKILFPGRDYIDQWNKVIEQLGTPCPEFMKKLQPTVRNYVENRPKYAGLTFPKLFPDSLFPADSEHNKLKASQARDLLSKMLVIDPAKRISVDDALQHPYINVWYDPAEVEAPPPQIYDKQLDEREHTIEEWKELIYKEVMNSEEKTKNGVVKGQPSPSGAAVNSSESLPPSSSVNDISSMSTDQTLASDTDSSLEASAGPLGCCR
HER2 expr 66K: inhibitors of human Her2 kinase expression; HER2 level % of control, % at 10 µM; SKBR-3 HER2 protein level, AlphaScreen, 18-24 h; hits give low values; hit rate 0.69% among 65,000; P04626; AID 645;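 active means HER2 level under 5% of the carrier-only control; inconclusive means no clear call, values can overlap the other calls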;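 further: 100% = DMSO carrier and 0% = 500 nM PU-H71 HSP90 inhibitor; lower value means stronger loss of Her2 protein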
Numbers without * were called inactive; ? = inconclusive; nt = no result given. Shown are actives, neighbours in structure and some others; about 1.5% of the full set was active somewhere.

SMILES	ROCK2 inh	SKBR3 24h inh	PKA kinase inh	JNK3 inh	HER2 expr 66K
CC1=NN(c2ccccc2)C(=O)C1	19*	99	1	7	100
O=S(=O)(Nc1ccc2c(c1)CCC2)c1cccs1	1	nt	-7	-12	-26*
Cc1cccc(-n2ncc3c(NCc4ccccc4)ncnc32)c1	-2	nt	-5	14	42
Cc1nnc(Sc2nc(Sc3nnc(C)s3)nc(N3CCN(C)CC3)n2)s1	5	100	19	5	-33*
Cc1ccc(C)c(N2CCN(c3cc(C)nc4nnnn34)CC2)c1	1	85	-2	3	84
COCCOC(=O)c1c(C)nc(SCC(=O)Nc2ccc(C)cc2)c(C#N)c1-c1ccco1	-8	76	-11	-4	64
O=C1Nc2ccc(NS(=O)(=O)c3cccs3)c3cccc1c23	6	nt	12	-12	88
CC(=O)c1sc(Nc2ccccn2)nc1C	-1	nt	3	23*	62
O=C(CCCOc1ccccc1)Nc1ccncc1	33*	56	30*	-6	107
O=C(CCn1cccc1)NCCc1ccc(Cl)cc1	2	nt	8	1	109
COc1ccc(/C=C/C(O)=C2/C(=O)N(C)C3(C)CC2c2ccccc2O3)cc1 (stereo unspecified)	-4	nt	-4	-5	-6.0*
CN(CC(=O)NC(=O)NCc1ccco1)Cc1nc2ccccc2c(=O)[nH]1	-6	nt	-2	-4	-33*
COc1ccc(C(C)=O)cc1COC(=O)c1c(C)noc1C	3	nt	2	24*	61
COc1ccc(CCN2C(=O)C3C4C=CC(C4)C3C2=O)cc1OC (stereo unspecified)	7	98	7	8	116
COc1cccc(NC(=O)N(Cc2cc3cc(C)cc(C)c3[nH]c2=O)CC2COCCO2)c1 (stereo unspecified)	0	83	-5	-10	81
O=c1c2ccccc2nc(-c2ccco2)n1CCCn1ccnc1	12	102	2	18*	99
Cc1ccc(Cl)cc1N1CCN(Cc2nc3c(c(=O)[nH]c(=O)n3C)n2Cc2ccccc2F)CC1	2	nt	-1	-1	3.2*
Cn1c(SCc2ccccc2)nnc1-c1ccncc1	5	85	8	-1	99
CCn1c(SCC(=O)Nc2ccc(N(C)C)cc2)nnc1-c1cccc(C)c1	7	98	14	-2	98
COc1ccccc1NC(=O)COc1ccc(CO)cc1Cl	0	84	6	19*	93
CC(=NCc1ccco1)c1c(O)n(C2CCCCC2)c(=O)[nH]c1=O	2	99	-2	4	93
Cc1ccccc1OCCCC(=O)Nc1nccs1	nt	nt	1	nt	-20*
COc1ccc(N(Cc2cc(=O)[nH]c3ccccc23)C(=O)c2ccco2)cc1	-6	44*	-3	6	72
Cn1nnnc1SCC(=O)N1CCN(c2cccc(Cl)c2)CC1	nt	95	8	nt	97
CN1C=CC(=C2C(=O)c3ccccc3C2=O)C=C1	-1	nt	0	32*	104
SMILES	ROCK2 inh	SKBR3 24h inh	PKA kinase inh	JNK3 inh	HER2 expr 66K
C=C(C)COc1ccc(-c2[nH]ncc2Oc2ccccc2OCC)c(O)c1	2	89	4	2	-17*
COCCOC(=O)C1=C(C)N=C2SCCC(=O)N2C1c1ccc(OC(=O)c2ccco2)cc1 (stereo unspecified)	nt	87	4	nt	131
Cc1ccc(C(=O)C2=C(O)C(=O)N(CCCn3ccnc3)C2c2ccc(OC(C)C)cc2)o1 (stereo unspecified)	-1	95	0	27*	105
CCCc1nc(SCC(=O)N2CCCC2)c2ccccc2n1	0	73	5	17*	66
COc1cc2c(cc1OC)CN(c1ccc(-c3ccccc3OC)nn1)CC2	5	86	6	-4	-3.7*
Cc1ccc(S(=O)(=O)Nc2nc3ccc(S(=O)(=O)N4CCCC4)cc3s2)cc1	1	89	3	-1	181
Cc1ccc(C)c(-n2nnnc2Sc2nnnn2-c2ccccc2)c1	0	nt	3	-2	-11*
COC(=O)/C=C/S(=O)(=O)c1ccc(NC(C)=O)cc1	4	2.1*	7	13	-20*
Cc1noc(C)c1C(=O)N1CCc2ccccc2C1	6	94	9	-1	-16*
O=C1c2ccccc2-c2nc3ncnn3c(-c3ccccc3)c21	2	nt	11	-4	82
O=c1c2ccccc2nc(-c2ccccc2)n1CCCn1ccnc1	0	nt	6	0	107
O=C(c1ccc(-n2cnnn2)cc1)N1CCOCC1	-4	100	7	5	91
CCOC(=O)Cc1csc(NC(=O)COc2ccc(OC)cc2)n1	-3	nt	3	8	4.1*
CS(=O)(=O)N(CC(=O)N1CCCC1)c1cccc(Cl)c1	2	nt	3	2	113
N#CC1=C(c2ccccc2)N=P(N2CCOCC2)(N2CCOCC2)N=C1N1CCOCC1	nt	110	2	nt	nt
COc1cc(C(=O)Nc2nccs2)ccc1OCc1c(C)noc1C	3	nt	5	21*	66
CC12CCCCC1(O)[N+](=O)C1=C(CCCC1)N2[O-] (stereo unspecified)	4	64	4	7	-17*
COc1ccc(C(C)=O)cc1COC(=O)c1ccc(OCc2c(C)noc2C)cc1	2	82	0	4	72
COc1ccc(CC(=O)Nc2cc(C)ccn2)cc1	4	nt	5	27*	97
CCOC(=O)N1CCC(N2C(=O)c3ccccc3C2Nc2cc(C(=O)OC)cc(C(=O)OC)c2)CC1 (stereo unspecified)	-4	nt	-8	1	105
O=S(=O)(Nc1cccc2ncccc12)c1cccs1	4	nt	4	-2	-7.3*
COc1cc2cc(C(c3nnnn3C3CCCCC3)N(C)C3CCCCC3)c(=O)[nH]c2cc1OC (stereo unspecified)	5	100	10	-3	20
O=C(c1ccco1)N(Cc1ccco1)c1ccc(O)cc1	-2	98	0	-1	-16*
CCCN1Cc2cccc(C(=O)NCc3ccc4c(c3)OCO4)c2C1=O	5	nt	7	24*	123
COc1cc(CC(=O)Nc2sccc2C(N)=O)cc(OC)c1OC	3	89	2	56*	74
SMILES	ROCK2 inh	SKBR3 24h inh	PKA kinase inh	JNK3 inh	HER2 expr 66K
COc1ccccc1NS(=O)(=O)c1ccc(NC(C)=O)cc1	6	106	6	-1	83
O=S(=O)(C/C(=C/CO)S(=O)(=O)c1ccccc1)c1ccccc1	6	154	-2	-2	-21*
O=C(Nc1ccc(F)cc1)N1CCN(c2nc3ccccc3s2)CC1	6	41*	9	4	56
Nc1ccc2nc(-c3ccc(Cl)cc3)[nH]c2c1	-1	nt	5	-16	81
CC(=O)Oc1ccc(NC(=O)CSc2ccccc2)cc1	3	98	4	3	107
COc1ccc(-c2nc(C#N)c(N3CCCCCC3)o2)cc1OC	6	81	10	-3	85
C=CCNS(=O)(=O)c1ccc(OCC(=O)OC)cc1	-1	101	-2	1	120
CCOC(=O)c1ccc(NCc2ccc(N(C)C)cc2)cc1	5	86	6	-10	86
O=C(CN1C(=O)c2ccccc2S1(=O)=O)NCCSc1ccccc1	-4	44*	-12	-7	83

Compound activity (PubChem BioAssay)
